The source of these data is PubChem BioAssay AID485297 (National Center for Advancing Translational Sciences (NCATS), 2010).

The structures appear in SMILES notation. Out of some 320,000 compounds screened, about 9,100 (2.8%) were called active. Where a call stands in place of a potency, no number is given. Inconclusive results (about 3%) are left out. This is one part of a sample in which actives are shown more often than they occur. Calls come from the whole dose curve; as a rule, active = well fitted activation curve with a large enough effect; inconclusive = small, poorly fitted or top-dose-only effect; inactive = no such curve, though single readings can be large or run the other way.
Potency is the fitted concentration of half-maximal effect.

The nature of this experiment: qHTS Assay for Rab9 Promoter Activators. Note: nearly all actives have a fitted effect of over 60% in size. Particulars: Huh7 Rab9 promoter-luciferase reporter, luminescence, 24 h; series mostly up to 9.22 µM. In outline: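 Rab9 promoter-driven luciferase in stably transfected Huh7 cells; 1500 cells/well rested 2 h, exposed to compound in DMSO for 24 h at 37 °C, 5% CO2. Luminescence read 10 min after adding luciferase reagent at ambient temperature.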
(In qHTS, concentration-response curves come from the screen itself.)
For the compound `O=C(COC(=O)CNC(=O)c1ccccc1F)NCC(F)(F)F`, the Potency entry is “inactive”.

For the compound `CCn1c(=N)n(CC(=O)c2cccc(OC)c2)c2ccccc21`, the Potency is 3160 nM (active).

Take `COc1ccc(C)cc1NC(=O)c1cc(-c2ccccc2)nc2c1cnn2C(C)C`: the Potency entry is “inactive”.

On to `Cc1cccc(OCCC(=O)Nc2ccccc2C(N)=O)c1`, for which the Potency entry is “inactive”.

For `Cc1ccc(C(=O)CSc2nc3ccccc3c(=O)n2N)o1`, the Potency is 3550 nM (active).

With `Cc1c(C(=O)Nc2ccccc2)sc2nc3n(c(=O)c12)CCCCC3`, the Potency is 2510 nM (active).

As to `CC1Cc2ccccc2N1S(=O)(=O)c1cccc(C(=O)NCC(c2ccco2)N2CCCC2)c1` (stereo unspecified), the Potency entry is “inactive”.

Regarding `CCCN(CCC)c1ccc(C(O)c2nnc(-c3ccccc3)o2)cc1` (stereo unspecified), the Potency entry is “inactive”.

For `O=C(CNc1ccccc1N1CCCC1=O)Nc1cc(Cl)ccc1-n1cncn1`, the Potency entry was “inactive”.

Consider `CCOC(=O)c1sc(N)c(C#N)c1COC(=O)C1=COCCO1`, for which the Potency entry is “inactive”.

In the case of `COc1ccccc1CC(=O)Nc1ccc(F)cc1F`, the Potency result is “inactive”.

For the compound `O=C(O)c1ccc2c(c1)C(=O)N(c1ccc(/C=C/C(=O)c3ccccc3)cc1)C2=O`, the Potency result is “inactive”.

`CC(C)(C)OC(=O)N[C@H](C(=O)OC(C)(C)C)c1ccc(Br)cc1`: the Potency entry was “inactive”.

Regarding `Cc1ncc(CC(=O)n2cc(C(=O)c3cc(Cl)ccc3O)cn2)s1`, the Potency entry is “inactive”.

For `COc1cccc(CNC(=O)COC(=O)CN2C(=O)NC3(CCCCC3C)C2=O)c1` (stereo unspecified), the Potency entry is “inactive”.

In the case of `O=C(CSc1nc2ccccc2[nH]1)c1cccs1`, the Potency was 2000 nM (active).

Turning to `Cc1cccc(NC(=S)NCCc2ccc(Cl)cc2)c1C`, the Potency entry is “inactive”.

`CCCCc1nc2cc(C(=O)NCCc3cnn(C)c3)ccc2o1`: the Potency entry was “inactive”.

`COc1ccc(CCNC(=O)COC(=O)Cc2cccc(F)c2)cc1`: the Potency result was “inactive”.

Consider `NC(=O)CSc1nnc(NC(=O)c2ccc(Br)o2)s1`, for which the Potency result was “inactive”.

As to `O=C(NCCS(=O)(=O)NCc1ccc(F)cc1)c1ccccc1`, the Potency result was “inactive”.

Consider `CCN(c1ccccc1)S(=O)(=O)c1cccc(C(=O)NCc2ccccc2CN2CCOCC2)c1`, for which the Potency entry was “inactive”.

On to `Fc1cccc(Cl)c1COc1ccc(-c2nnco2)cc1`, for which the Potency entry was “inactive”.

In the case of `Cc1c(C(C)CCCO)oc(=O)c2c1Oc1c(C)c(C(C)C[C@@H](C)O)oc(=O)c1C2` (stereo partly specified), the Potency result was “inactive”.

As for `O=C(NCCc1ccccn1)c1nc(Cn2cc([N+](=O)[O-])cn2)no1`, the Potency result was “inactive”.

For `COc1ccc(-c2c(-c3cc(OC)cc(OC)c3)n(C)c3ccc(-c4ccn[nH]4)cc23)cc1`, the Potency result was “inactive”.

For `O=C1CC[C@H](O)CCN1[C@H](CSc1ccc(Br)cc1)Cc1ccccc1`, the Potency entry is “inactive”.

For `Cc1ccnc(NC(=O)c2ccco2)n1`, the Potency entry was “inactive”.

Take `COc1ccc(CCNC(=O)COc2ccc3c(c2)OCO3)cc1`: the Potency result was “inactive”.

For `Cc1ccc2cc3cc(C(=O)N4CCCCCC4)oc3nc2c1`, the Potency is 631 nM (active).

`O=C(COC(=O)c1ccc2c(c1)OCCO2)NCc1ccccc1`: the Potency result is “inactive”.

`CCOC(=O)c1c(NC(=O)CN2C(=O)NC3(CCC(C)CC3)C2=O)sc(C)c1CC` (stereo unspecified): the Potency entry was “inactive”.

For the compound `S=C(NCCc1ccccc1)N1CCCCC1`, the Potency is 3160 nM (active).

Regarding `COc1cccc(NC(=O)CN(C)CC(=O)c2c(N)n(Cc3ccccc3)c(=O)n(C)c2=O)c1`, the Potency result is “inactive”.

In the case of `OCCC1CN(Cc2cccn2-c2nccs2)CCN1CCc1ccccc1` (stereo unspecified), the Potency result was “inactive”.

Turning to `CCOc1ccc(C(C)NC(=O)CN2C(=O)NC3(CCCCC3)C2=O)cc1OCC` (stereo unspecified), the Potency result was “inactive”.

For the compound `COc1ccc(-c2nnc3ccc(SCc4ccccc4)nn23)cc1`, the Potency result is “inactive”.

In the case of `O=C(Nc1ccc(Cl)cc1)Nc1nnc(/C=C/c2ccccc2)s1`, the Potency result is “inactive”.

In the case of `CCC(=O)N1CCCc2ccccc21`, the Potency entry is “inactive”.

As to `COc1ccc(NC(=O)CSc2nnc(C3CC3)n2C)cc1S(=O)(=O)N1CCCCC1`, the Potency entry was “inactive”.

Regarding `O=C(Nc1ccccc1N1CCCCC1)c1ccc2nccnc2c1`, the Potency entry was “inactive”.

With `COc1cc2ccccc2cc1C(=O)Nc1ccccc1C`, the Potency entry was “inactive”.

With `CC/C(Cc1ccccc1)=N/NC(=O)CCn1nnc2ccccc21`, the Potency entry is “inactive”.

For `COc1ccc2cc(C3=CC(=O)C[C@H](c4ccc5c(c4)OCO5)C3)ccc2c1`, the Potency entry is “inactive”.

`CC(C)(C)NC(=O)CSC(=Nc1ccccc1F)NC#N`: the Potency was 3980 nM (active).

On to `CCOc1ccc(Nc2nc(Cl)nc(N3CCN(c4ccc(OC)cc4)CC3)n2)cc1`, for which the Potency entry was “inactive”.

`CCN(c1ccccc1)S(=O)(=O)c1cc(C(=O)NCc2ccccn2)ccc1C`: the Potency result was “inactive”.

Turning to `CCN(CC(=O)NCc1ccc(Cl)cc1)C(=O)c1c(C)noc1C`, the Potency entry was “inactive”.

Consider `Cc1ccccc1CC1(CO)CCCN(C(=O)c2cc(-c3ccccc3)no2)C1` (stereo unspecified), for which the Potency result is “inactive”.

For `CC(=O)c1ccc(NC(=O)c2sc3nc4n(c(=O)c3c2C)CCCCC4)cc1`, the Potency result is “inactive”.

With `Brc1ccc(CN2CC[C@H]3C=CCc4cccc(c43)C2)cc1`, the Potency result was “inactive”.

Regarding `Cc1noc(C)c1/C=N/Nc1ccc2ccccc2n1`, the Potency was 708 nM (active).

`O=c1c2ccccc2ccc2ccc(P(=O)(O)O)cc12`: the Potency entry is “inactive”.

On to `N#Cc1cccc(NC(=O)C2CCCN(C(=O)c3ccc(Cl)cc3)C2)c1` (stereo unspecified), for which the Potency result was “inactive”.

With `Cc1cccc(-n2cnc(C(=O)NNC(=S)Nc3ccccc3)c2)n1`, the Potency result is “inactive”.

`COc1cc(NC(=O)c2cccs2)ccc1NC(=O)c1ccccc1Cl`: the Potency entry is “inactive”.

Take `O=C(Nc1ncccc1O)c1ccc(S(=O)(=O)N2CCCC2)cc1`: the Potency result was “inactive”.

Regarding `O=C(Cc1nc2ccccc2[nH]c1=O)c1ccc(Cl)cc1`, the Potency is 2000 nM (active).

As to `CCOC(=O)c1ccc(-c2ccc(C(=O)Nc3cccnc3)o2)cc1`, the Potency was 2240 nM (active).

As to `O=C(c1cc2ccccc2o1)N1CCN(S(=O)(=O)c2ccc(Cl)s2)CC1`, the Potency entry was “inactive”.

In the case of `CC(C)C(=O)Nc1ccc2oc(=O)ccc2c1`, the Potency result was “inactive”.

For the compound `Cc1csc(=O)n1CCC(=O)OCC(=O)NNC(=O)c1ccc(Br)cc1`, the Potency result is “inactive”.

Take `O=C(c1cnn(-c2ccc(Cl)cc2)c1)c1ccccc1O`: the Potency was 3550 nM (active).

`COC(=O)c1sc(NC(=O)c2csc3c2CCCC3)nc1C`: the Potency was 3980 nM (active).

Regarding `Cc1nnc(C)n1/N=C/c1ccc(C(C)C)cc1`, the Potency result is “inactive”.

In the case of `CSc1ncccc1C(=O)Nc1ccc2c(c1)OCO2`, the Potency entry is “inactive”.

For the compound `O=C(Nc1cccc(NC(=O)c2ccccc2[N+](=O)[O-])c1)c1ccccc1Cl`, the Potency result is “inactive”.

Regarding `COc1ccc(S(=O)(=O)Nc2cc(C)on2)cc1NC(C)=O`, the Potency entry was “inactive”.

Regarding `Cc1ccc(-c2csc(-c3c[nH]c4ccccc34)n2)cc1`, the Potency is 2510 nM (active).

With `COc1cc2ccccc2cc1C(=O)Nc1ccc(NC(=O)c2cccs2)cc1`, the Potency result was “inactive”.

As for `O=C(CSc1nnc(-c2ccc([N+](=O)[O-])cc2)o1)Nc1ccccn1`, the Potency was 398 nM (active).
